Shiga toxin inh: inhibitors of Shiga toxin in Vero cells. Vero cells, Shiga toxin protein synthesis inhibition reporter. 290,000 compounds, 9.2% hits. inhibition, % at 38.7 µM; in the data active = inhibition mostly above about 28%, no sharp cut-off; inactive = mostly below about 43%; also: 0% is about no effect
CHX counter: affects cycloheximide protein synthesis inhibition readout, counter-screen; cell reporter, cycloheximide protein synthesis inhibition counterscreen; max response, %; 300,000 compounds, 12% hits; AID 2314; in the data active = max response mostly above about 13%, no sharp cut-off; inactive = mostly below about 14%; also: read at 38.3 µM for the half of the compounds with a filed dose; 0% is about no effect
NS1 function inh: inhibitors of influenza NS1 protein function; Potency, µM (highest dose often 46.1 µM), for inactives: top-dose activity, positive = more growth; 270,000 compounds, 0.4% hits; calls by dose curve; also: potency is read from the fitted curve at half-maximal effect; actives are rising curves; nearly all actives have a fitted effect of over 50% in size
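S. cerevisiae expressing influenza A NS1, grown in glucose, washed, then diluted 1:100 into pH 6.0 -URA galactose medium with 23 nl compound. Growth recovery read as OD600; NS1-free strain serves as control.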
LmPK inh: LmPK (Leishmania mexicana) enzyme inhibition | Q27686 | purified LmPK, Kinase-Glo ATP luminescence, 1 h | Potency, µM (doses to about 57.5 µM), for the others: at the highest dose activity change, negative = inhibition, most hits filed as inhibitors | 290,000 compounds, 0.37% hits | AID 1721; also: potency is read from the fitted curve at half-maximal effect; % is scaled to controls: 0 for no effect and ±100 for the full control effect
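Purified LmPK (0.1 nM) with 0.5 mM PEP and 0.1 mM ADP in imidazole buffer pH 7.2 with MgCl2/KCl, 1 h at room temperature. ATP formed was read by luciferase luminescence and normalized to no-enzyme and uninhibited controls.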
FBPA Giardia inh: inhibitors of Giardia lamblia fructose-1,6-bisphosphate aldolase; Potency, µM (doses to about 59.6 µM), inactives show top-dose activity, negative = inhibition, most hits filed as inhibitors; 290,000 compounds, 0.71% hits; AID 2451; purified Giardia FBPA; also: potency is read from the fitted curve at half-maximal effect; % is scaled to controls: 0 for no effect and ±100 for the full control effect; nearly all actives have a fitted effect of over 55% in size
Target sequence (A8B2U2 whole entry, looked up): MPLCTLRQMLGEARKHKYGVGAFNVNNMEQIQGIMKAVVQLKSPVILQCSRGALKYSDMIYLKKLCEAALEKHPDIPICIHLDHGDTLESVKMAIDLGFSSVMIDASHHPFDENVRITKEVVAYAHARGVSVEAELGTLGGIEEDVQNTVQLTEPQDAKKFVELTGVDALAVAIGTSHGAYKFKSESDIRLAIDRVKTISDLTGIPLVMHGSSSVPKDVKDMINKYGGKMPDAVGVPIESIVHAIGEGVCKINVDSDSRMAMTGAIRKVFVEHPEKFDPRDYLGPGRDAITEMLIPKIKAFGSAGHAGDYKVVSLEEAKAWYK
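Giardia FBPA (40 nM reagent) was preincubated 10 min at RT with compound (up to 57.5 uM final), then substrate plus GAPDH/TPI/NAD/arsenate coupling system with diaphorase/resazurin was added; resorufin fluorescence (525/598 nm) was read after 20 min.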
An asterisk follows results filed as active; ? = inconclusive; nt = not tested or not shown; [ ] = remark or other dose. Shown are actives, neighbours in structure and some others; about 14% of the full set was active somewhere. Unless noted, calls follow the shape of the dose curve; as a rule, active = well fitted curve in the direction sought with a large enough effect; inconclusive = small, poorly fitted or top-dose-only effect, or another doubt; inactive = no such curve, though single readings can be large; an effect the other way counts as inactive or inconclusive.

SMILES	Shiga toxin inh	CHX counter	NS1 function inh	LmPK inh	FBPA Giardia inh
C=C[C@H](N)CCC(=O)O	nt	nt	nt	nt	8.7%
COC(=O)Cc1ccc2c3ccccc3n(C)c2c1	18.1	25.2*	-87.1%	0.5%	-0.6%
C/C=C\C(=O)Nc1cccc(C2=NOC3(C2)C[C@@H](C(N)=O)N(C(=O)c2ccccc2)C3)c1 (some centres undefined)	-1.8	-4.3	-2.1%	3.3%	1.6%
O=C(NNC(=S)Nc1ccc(Cl)cc1)c1cccs1	99.9*	38.3*	-3.9%	0.5%	18.2%
O=P(O)(O)O[C@@H]1O[C@H](CO)[C@@H](O)[C@H](O)[C@@H]1O	nt	nt	-5.2%	nt	nt
CN(C(=O)COC(=O)/C=C/c1ccc(S(=O)(=O)N2CCc3ccccc32)cc1)C1CCS(=O)(=O)C1 (centres undefined)	-6.4	-7.7	-0.9%	1.7%	-0.5%
O=C(OCc1nc2ccccc2s1)c1cccs1	92.3*	52.3*	-9.7%	-15.0%	-10.0%
COc1ccc(CCNC2=C(Cl)C(=O)N(CCc3ccc(OC)c(OC)c3)C2=O)cc1OC	-7.8	15.4	3.9%	0.6%	2.6%
CC(=O)N1N=C(c2cccnc2)OC1c1ccc(C(C)C)cc1 (centres undefined)	17.6	12.3	-1.7%	1.5%	0.8%
CN(Cc1ccco1)c1ncncc1-c1cccc(NS(C)(=O)=O)c1	nt	nt	nt	nt	-2.4%
O=C(c1ccc([N+](=O)[O-])o1)N1CCOCC1	-2.8	9.6	nt	-12.7%	-10.1%
O=C(NC(=O)c1csnn1)Nc1ccccc1Cl	21.9	33.6*	-11.4%	-5.9%	nt
O=C(CSc1ccc(-c2ccc(F)cc2)nn1)N1CCOCC1	100.0	20.1*	nt	-19.1%	0.0%
O=C(NCC1CCCO1)c1ccc(CS(=O)(=O)c2c(Cl)cccc2Cl)o1 (centres undefined)	-10.3	-6.3	1.4%	-2.2%	0.1%
Cc1cccc2[nH]c(-c3ccc(NC(=O)c4ccco4)cc3)nc12	125.9*	31.9*	-13.7%	?	6.6%
CCCOC1CCCN(C(=O)c2cc(COc3c(F)cccc3F)on2)C1 (centres undefined)	92.8*	46.8*	-8.4%	-5.0%	nt
COc1ccc(/C=C/C(=O)NCC2COc3ccccc3O2)c(OC)c1 (centres undefined)	46.3*	20.3*	14.3%	6.2%	?
O=C(NCCc1ccccc1)/C(=N\O)c1ccccc1	52.2*	45.4*	2.8%	-5.4%	1.5%
COc1ccc(C(=O)C2CCCN(Cc3ccon3)C2)cc1OC (centres undefined)	47.3	57.4*	-0.2%	8.0%	0.6%
CCCS(=O)(=O)c1ccc(COC(=O)Cc2ccc([N+](=O)[O-])cc2)cc1	nt	2.2	21.8%	5.7%	16.4%
COc1cc(C2NC(=S)NC(O)(C(F)(F)F)C2C(=O)c2cccs2)cc(OC)c1O (centres undefined)	11.3*	40.5*	0.8%	-5.7%	-8.0%
CCOc1ccc(NC(=O)N(Cc2cn(CC)c3ccccc23)C2CCCCCC2)cc1	72.0*	33.3*	nt	nt	nt
CCC[C@H](NC(C)=O)C(=O)N[C@H]1CC(=O)ONCCCC[C@@H](C(N)=O)NC(=O)[C@H](Cc2c[nH]c3ccccc23)NC(=O)[C@H](CCCN=C(N)N)NC(=O)[C@@H](Cc2ccc3ccccc3c2)NC(=O)[C@H](Cc2cnc[nH]2)NC1=O	-12.0	-5.0	nt	nt	4.6%
COc1cccc(-c2nn(C)c3sc(C(=O)Nc4ccc5c(c4)OCCO5)cc23)c1	74.7*	60.7*	-8.6%	-5.5%	-4.6%
O=C1NCCC/C1=N/Nc1cc(F)ccc1F	42.4*	35.7*	-73.4%	-4.2%	-13.3%
SMILES	Shiga toxin inh	CHX counter	NS1 function inh	LmPK inh	FBPA Giardia inh
Clc1ccc(C2NCCc3sccc32)cc1 (centres undefined)	2.4	-2.9	5.1%	-0.4%	-0.2%
CCOC(=O)CSc1nc2sc3c(c2c(=O)n1-c1ccccc1)CCN(C(C)C)C3	-11.9	-8.4	-2.5%	0.1%	-19.3%
Cc1nc2ccccc2nc(C)c1=NOCc1ccc(C#N)cc1	66.5*	28.9*	1.4%	5.2%	-1.9%
Cc1ccc2c(c1)C(=C(C#N)C#N)C(=O)N2CCN1CCCCC1	-16.1	-2.3	8.0%	5.2%	?
Cc1nc2ccccc2c(=O)n1/N=C/c1cccs1	49.6	24.9*	nt	-2.5%	3.3%
O=C(CSc1nnc(Cc2ccccc2)n1C1CCCCC1)N1CCOCC1	-25.1	16.2*	-6.5%	-0.7%	0.9%
O=C(c1ccc(OC(F)(F)F)cc1)c1ncc[nH]1	65.4*	39.0*	-2.3%	2.1%	8.0%
CCCCC[C@H](O)/C=C/[C@H]1OC(O)C[C@H](O)[C@@H]1C/C=C\CCCC(=O)O (some centres undefined)	nt	nt	nt	nt	1.4%
C=CCOc1ccc(/C=C/C(C)=N\O)cc1	85.0*	50.3*	-38.6%	?	3.2%
Cc1cccc(-n2c(-c3ccoc3C)n[nH]c2=S)c1	-9.4	-0.7	-5.8%	?	-5.4%
COC(=O)N1C2CC3(C)CC(=O)CC1(C)C3c1ccccc12 (centres undefined)	nt	nt	nt	-2.5%[11.5 µM]	4.4%[12.9 µM]
O=C(Nc1ccc(Nc2ccccc2)cc1)c1ccccc1F	73.8*	33.2*	-31.9%	6.4%	-0.2%
Nc1ccc(-c2nc3ccc(C(=O)O)cc3s2)cc1	-19.7	-8.1	0.3%	?	-14.7%
COc1ccc(C(=O)/C=C/Nc2ccc(S(=O)(=O)Nc3cc(OC)nc(OC)n3)cc2)c(OC)c1	2.3	-2.5	4.8%	-1.5%	-10.6%
CCc1ccc(N2C(=O)C3C4C=CC(CC4)C3C2=O)cc1 (centres undefined)	48.2*	11.9	-10.3%	5.8%	12.2%
COc1ccc(C2/C=C\CN(C(=O)c3ccccc3)C(Cc3ccccc3)C(=O)N2Cc2ccc(F)cc2)cc1 (centres undefined)	-4.1	25.1	nt	nt	-5.9%
CN(C)CCN(C(=O)c1cccc(N2C(=O)CCC2=O)c1)c1nc2ccc(Br)cc2s1	35.2	13.0*	4.4%	-5.3%	-11.9%
Cc1ccc(NC(=O)CN2C(=O)S/C(=C\c3cc(C)n(-c4ccc(C(=O)O)cc4)c3C)C2=O)cc1	10.9	5.5	12.5%	-0.9%	8.3%
Cc1ccc(N=N/C(=C\O)C(=O)c2ccc(Cl)cc2)cc1	105.9*	36.0*	nt	-3.7%	0.0%
COc1cc2ccccc2cc1C(=O)Nc1ccc(CN2CCOCC2)cc1	35.4	20.2*	-2.7%	-0.9%	-1.9%
CC(=O)Nc1ncc(Cc2cccc(Cl)c2Cl)s1	21.9	3.9	0.3%	4.6%	3.6%
CCc1ccc(NC(=O)C2CCCN2C(=O)NC2CCCCC2)cc1 (centres undefined)	-4.4	-1.4	-1.0%	-0.3%	nt
O=c1ccc(Cc2ccc(Cl)cc2)n[nH]1	-10.4	-4.6	2.3%	-1.6%	3.8%
O=C(NCc1cccs1)c1cc(-c2ccc(O)cc2)on1	85.6*	42.6*	0.2%	-0.4%	1.8%
COc1cccc(C(=O)NC(=O)Nc2cc(C)on2)c1	71.0*	55.7*	nt	-10.6%	0.5%
O=C(c1cccs1)n1nc(-c2ccccc2)nc1NCc1ccco1	6.9	-3.7	-49.1%	4.9%	-3.2%
O=C(NCc1cccs1)c1csc2c1CCCCC2	19.2	21.1*	?	4.7%	2.8%
O=C(Cc1ccccc1)Nc1ccc(SC(F)F)cc1	35.2	40.9*	-18.6%	-1.8%	-16.8%

Bioassay records (PubChem BioAssay)
